Screening data from PubChem BioAssay.
Hits are enriched below; roughly 10% of the tested compounds scored in any of these assays.
RORg inh – inhibitors of mouse ROR gamma transcriptional activity. P51450. Drosophila S2 Gal4-RORgamma UAS-luciferase reporter, 20 h. Potency, µM (doses to about 53.6 µM), inactives show top-dose activity change, negative = inhibition, hits mostly inhibitors. hit rate 5.4% among 310,000. AID 2551; further: on the % scale 0 is the no-effect control and ±100 the full control effect; nearly all actives have a fitted effect of over 60% in size
Target sequence (P51450 whole entry, looked up, the tested form may be a part): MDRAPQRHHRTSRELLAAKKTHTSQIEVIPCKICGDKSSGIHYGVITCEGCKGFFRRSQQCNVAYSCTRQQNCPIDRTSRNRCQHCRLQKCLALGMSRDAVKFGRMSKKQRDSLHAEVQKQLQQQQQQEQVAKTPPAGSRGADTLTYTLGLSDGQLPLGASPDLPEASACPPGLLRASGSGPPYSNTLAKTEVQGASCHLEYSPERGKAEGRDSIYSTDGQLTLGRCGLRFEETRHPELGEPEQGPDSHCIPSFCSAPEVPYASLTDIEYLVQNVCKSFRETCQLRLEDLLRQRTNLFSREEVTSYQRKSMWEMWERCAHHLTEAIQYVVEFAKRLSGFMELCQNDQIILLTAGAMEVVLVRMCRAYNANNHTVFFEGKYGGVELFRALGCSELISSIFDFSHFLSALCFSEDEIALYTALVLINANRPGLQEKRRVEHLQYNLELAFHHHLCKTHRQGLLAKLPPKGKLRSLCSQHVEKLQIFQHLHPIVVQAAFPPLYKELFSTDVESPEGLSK
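ROR gamma transcriptional activity was tracked as Gal4-UAS luciferase output in stably transfected Drosophila Schneider cells, with compound added 1 hr before 700 uM copper sulfate induction and a 20 hr ambient-temperature incubation.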
KB-V1 cytotox – KB-V1 MDR subline cytotoxicity. KB-V1 MDR cells viability, CellTiter-Glo, 72 h. Potency, µM (titrated, usually from 46.1 µM), actives largely listed as cytotoxic. hit rate 3.4% among 400,000. AID 1347076; further: on the % scale 0 is the no-effect control and ±100 the full control effect; nearly all actives have a fitted effect of over 60% in size
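Cells of the MDR subline KB-V1 are plated, dosed with compound at multiple concentrations, and incubated 72 h at 37 degrees C; CellTiter-Glo is then added and luminescence read after 10 min.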
MCF10A rereplic – induces DNA re-replication in MCF 10a normal breast cells. MCF 10A DNA re-replication, Hoechst nuclear intensity, 48 h. Potency, µM (top dose mostly 46.1 µM), without a hit: at the top dose activity, positive = re-replication, hits mostly activators. hit rate 2.9% among 350,000. AID 624296; further: % of control where 0% means no effect; nearly all actives have a fitted effect of over 50% in size
Gal4-VP16 FLuc – inhibits Gal4-VP16 luciferase reporter, ROR gamma counter-screen; Drosophila S2 Gal4-VP16 UAS-luciferase, luminescence, 20 h; hit rate 3.5% among 310,000; Potency, µM (series often up to 53.6 µM), for inactives: at the top dose activity, negative = inhibition, actives largely listed as inhibitors; AID 2546;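 further: Gal4-VP16 expression switched on by copper sulfate through the metallothionein promoter; on the % scale 0 is the no-effect control and ±100 the full control effect; nearly all actives have a fitted effect of over 50% in size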
SW480 rereplic – DNA re-replication induction in SW480 cells; SW480 DNA re-replication, Hoechst DNA content imaging, 48 h; Potency, µM (series often up to 46.1 µM), for the others: top-dose re-replication activation, most hits filed as activators; hit rate 1.8% among 340,000; AID 624297; further: % of control where 0% means no effect; nearly all actives have a fitted effect of over 55% in size
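Cells (250 per well) received 23 nL compound or DMSO by pin tool and were kept 48 hr at 37 C, 5% CO2. Nuclei were then stained with Hoechst for 40 min and scanned for DNA content.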
KB-3-1 tox – KB-3-1 parental cell cytotoxicity | KB-3-1 viability, CellTiter-Glo ATP luminescence, 72 h | Potency, µM (top dose mostly 46.1 µM), hits mostly cytotoxic | hit rate 1.4% among 400,000 | AID 1347075; further: on the % scale 0 is the no-effect control and ±100 the full control effect; nearly all actives have a fitted effect of over 60% in size
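Cytotoxicity in the drug-sensitive parental line KB-3-1 was scored as loss of CellTiter-Glo luminescence following 72 h incubation with compound. Values come from curve fitting of normalized concentration-response data.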
Active calls of the source: *; i = inactive; ? = inconclusive; . = no result shown; [ ] = another dose, or the depositor's remark. The call rests on the fitted dose curve; in most records, active means well fitted curve in the direction sought with a large enough effect; inconclusive means small, poorly fitted or top-dose-only effect, or another doubt; inactive means no such curve, though single readings can be large; an effect the other way counts as inactive or inconclusive. Potency means the concentration at half of the fitted maximal effect.

SMILES | RORg inh | KB-V1 cytotox | MCF10A rereplic | Gal4-VP16 FLuc | SW480 rereplic | KB-3-1 tox
O=C(/C=C/c1ccco1)N(Cc1ccc(F)cc1)C1CCS(=O)(=O)C1 (stereo not drawn) | 25.3% | i | 6.3% | 6.8% | -1.0% | i
CC(C)(C)C1CCC(=NNc2ncc(C(F)(F)F)cc2Cl)CC1 (stereo not drawn) | 28.2µM* | ? | ? | 11.2µM* | ? | i
CN(C)c1ccc(/C=C/C(=O)c2cccnc2)cc1 | -14.1% | i | 8.2% | 3.6% | 2.6% | ?
O=S1(=O)CC(N2CC=CC2)CN1Cc1ccc(F)cc1 (stereo not drawn) | . | i | . | . | . | i
O=C(Nc1ccc(Cl)cc1)c1cc2c(-c3ccccc3)nn(-c3ccccc3)c2s1 | . | i | . | . | . | i
Cc1cc2ncn(-c3ncnc4sc5c(c34)CCCC5)c2cc1C | -40.0% | i | -1.4% | -27.7% | 3.1% | i
O=C(Nc1cccc(F)c1)c1ccc(-c2ccccc2)s1 | . | i | . | . | . | i
O=S(=O)(/N=C/c1c(O)ccc2ccccc12)c1cccs1 | ? | . | . | -19.0% | . | .
O=C(CSc1nnc(-c2ccccc2)c(-c2ccccc2)n1)NCCc1ccccc1 | . | i | . | . | . | i
Cc1ccc(C)c(NC(=S)c2nc3ccccc3s2)c1 | 0.398µM* | i | -8.7% | 0.708µM* | -4.2% | ?
O=C(NC(NC1CCS(=O)(=O)C1)C(Cl)(Cl)Cl)c1cccc(Cl)c1 (stereo not drawn) | 23.2% | 23.1µM* | 0.2% | 1.3% | 0.7% | i
COc1ccc(/C=c2/sc3n(c2=O)C(c2ccccc2OC)C2=C(N=3)c3ccccc3CC2)cc1O (stereo not drawn) | 1.1% | ? | 18.4µM* | 8.0% | 5.17µM* | ?
O=C(NC(=S)Nc1ccccc1O)c1cccnc1 | 11.2µM* | i | 8.2% | ? | ? | ?
Cc1ccccc1-c1nc2c3ccccc3nc(=S)n2[nH]1 | 0.282µM* | i | 7.31µM* | 1µM* | 14.8% | i
Cc1ccc(S(=O)(=O)N2CCCC(c3nc4c(nnn4Cc4ccc(OC(F)(F)F)cc4)c(=O)[nH]3)C2)cc1 (stereo not drawn) | . | i | . | . | . | i
COc1cccc(/C=C/c2nc(S(=O)(=O)c3ccccc3)c(N(C)C)o2)c1 | 0.0% | i | 11.6µM* | 19.0% | ? | i
CCc1nc2c(OCCn3cccc3)cccn2c1N(C)C(=O)c1ccccc1F | . | i | . | . | . | i
Cc1cc2ncn(-c3ncnc4sc5c(c34)CCC(C)C5)c2cc1C (stereo not drawn) | -27.8% | 13µM* | ? | 7.7% | 0.1% | i
CN(C)CC1CC/C(=C\c2ccc(O)cc2)C1=O (stereo not drawn) | . | ? | 3.26µM* | . | 10.3µM* | ?
CCN(CC)S(=O)(=O)c1nnc(NC(=O)COc2ccc(Cl)cc2)s1 | . | i | . | . | . | i
Cc1cc2oc3c(c(=O)c2cc1C)C(c1cccc(Br)c1)N(Cc1ccco1)C3=O (stereo not drawn) | -17.1% | i | 10µM* | -3.2% | -18.7% | i
CC(C)(O)CN(C(=O)C(c1ccccc1)c1ccccc1)C1CCCCC1 | . | 13µM* | 4.6% | . | 11.5% | i
CCOc1ccccc1NC(=O)Cn1ncc2c([nH]c3ccccc32)c1=O | . | i | . | . | . | i
CN(C(=S)Nc1ccc(F)cc1)C1(c2ccccc2Cl)CCCCC1=O (stereo not drawn) | 8.91µM* | ? | ? | -4.0% | ? | i
O=C1c2ccccc2C(=O)c2c1ccc(C(=O)N1CCCCC1)c2NCCO | -12.7% | ? | -1.5% | -11.2% | 1.1% | i
SMILES | RORg inh | KB-V1 cytotox | MCF10A rereplic | Gal4-VP16 FLuc | SW480 rereplic | KB-3-1 tox
ClCC1NCC(c2ccccc2Cl)c2c1[nH]c1ccccc21 (stereo not drawn) | -8.1% | i | 3.66µM* | -4.0% | -8.8% | ?
Cc1ccc(S(=O)(=O)/N=C/c2c(O)ccc3ccccc23)cc1 | 17.8µM* | i | 0.9% | ? | 0.3% | i
Cc1[nH]c(C)c(C(=O)/C=C/c2ccc([N+](=O)[O-])cc2)c1C | 1.12µM* | i | 11.6µM* | ? | ? | ?
Cc1ccc2nc(Cl)c3nnnn3c2c1 | 29.2% | ? | 2.59µM* | -3.8%[10 µM] | 1.84µM* | ?
COc1ccc(C2=NN(C(=O)c3cccs3)C(c3ccccc3O)C2)cc1 (stereo not drawn) | ? | i | 20.6µM* | -14.4% | 24.3% | i
C=CCc1cccc(/C=N/NC(=O)CN2CCN(Cc3ccccc3)CC2)c1O | 1.12µM* | . | . | 10µM* | . | .
O/N=C/c1ccc(OCc2ccccc2)c(Cl)c1 | -6.4% | ? | 3.8% | ? | 6.0% | ?
CCN(CC)c1ccc(/C=N/NC(=O)c2ccoc2C)cc1 | 20µM* | i | -2.6% | ? | -1.9% | i
CC(C)(C)c1cc(/C=N/NC(=O)Cc2nc3ccccc3[nH]2)cc(C(C)(C)C)c1O | -13.5% | i | ? | -0.1% | ? | i
O=C(O)c1cnc(-c2ccccc2)nc1-c1ccccc1 | -30.8% | i | 1.5% | -13.5% | -10.2% | i
O=C(c1cccc([N+](=O)[O-])c1)N1CCc2ccccc21 | -43.6% | i | -7.5% | -11.3% | -0.4% | i
COc1ccc(NC(=O)Cc2ccc(Cl)cc2)cc1NC(=O)c1ccco1 | 7.6% | 7.31µM* | 10.9% | -4.3% | 7.5% | i
CCOC(=O)c1noc2ncn(CC(=O)Nc3ccccc3OC)c(=O)c12 | . | i | . | . | . | i
CC(=O)c1cccc(NC(=S)Nc2cccc3ccccc23)c1 | 12.6µM* | i | -1.1% | 11.2µM* | -14.7% | i
Cc1cccc(CSc2ncc(Cl)c(C(=O)Nc3sc4c(c3C#N)CCCC4)n2)c1 | . | i | . | . | . | i
